Source: PubChem (National Center for Advancing Translational Sciences (NCATS))
VP16 counter – Gal4-VP16 reporter inhibition counter-screen | Potency, µM (top dose mostly 53.6 µM), without a hit: at the highest dose activity, negative = inhibition, actives largely listed as inhibitors | hit rate 3.5% among 310,000 | Drosophila S2 Gal4-VP16 UAS-luciferase, luminescence, 20 h;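 further: Gal4-VP16 expression switched on by copper sulfate through the metallothionein promoter; on the % scale 0 is the no-effect control and ±100 the full control effect; nearly all actives have a fitted effect of over 50% in size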
Epigenetic reg – epigenetic control regulation, reporter derepression; hit rate 0.2% among 280,000; AID 1865; murine LDR cells, GFP reporter derepression, 30 h; Potency, µM (titrated, usually from 53.9 µM), inactives show top-dose GFP activation, usual class: activators; further: % of control where 0% means no effect; nearly all actives have a fitted effect of over 60% in size
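Reporter derepression read as number of fluorescent GFP-positive objects, 20-120 um in size, counted by laser-scanning cytometer. Mouse LDR line with an epigenetically silenced CMV-GFP locus; compound incubation 30 h, 37 C.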
PINK1 expr mod – changes PINK1 expression; PINK1 immunofluorescence, high-content cytometry, 24 h; Potency, µM (top dose mostly 76.6 µM), inactives show at the top dose activation (PINK1 increase), actives largely listed as activators; hit rate 0.2% among 410,000; active means well fitted activation curve with a large enough effect; inconclusive means small, poorly fitted or top-dose-only effect; cell line not stated here; further: % of control where 0% means no effect; nearly all actives have a fitted effect of over 65% in size
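Decision-based qHTS: stable cells, 24 h exposure to five compound concentrations, CCCP as control. Fixed cells stained for PINK1 plus nuclear, mitochondrial and cell markers, cytometer read.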
RORg inh – blocks mouse ROR gamma transcriptional activity. AID 2551. Drosophila S2 Gal4-RORgamma UAS-luciferase reporter, 20 h. hit rate 5.4% among 310,000. Potency, µM (doses to about 53.6 µM), for inactives: at the top dose activity change, negative = inhibition, actives largely listed as inhibitors; further: on the % scale 0 is the no-effect control and ±100 the full control effect; nearly all actives have a fitted effect of over 60% in size
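Drosophila S2 cells stably expressing Gal4-DBD/mouse RORγ fusion under metallothionein promoter plus UAS-luciferase; compound 1 h, then 700 uM CuSO4 induction for 20 h at ambient temperature; inhibition read as reduced luminescence.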
ClpP mod – qHTS Assay for Activators of ClpP | hit rate 1.9% among 340,000 | Potency, µM (series often up to 57.5 µM), inactives show at the top dose activity change, negative = active | ATP-dependent Clp protease proteolytic subunit (Bacillus subtilis (strain 168)), P80244 | purified B. subtilis ClpP, FRET peptide cleavage, 20 min; active means well fitted falling curve with a large enough effect; inconclusive means small, poorly fitted or top-dose-only effect; inactive means no such curve, though single readings can be large or run the other way; further: the source files actives as falling curves though it sought activators and does not explain the sign; nearly all actives have a fitted effect of over 65% in size
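FRET quenching reversal measured ClpP activation: 10 microg/mL B. subtilis ClpP at pH 8 with the FRET-FV decapeptide, read at 430 nm after 320 nm excitation. The 20-min minus 0-min signal was scaled between DMSO/no-enzyme wells and ADEP (5.8 microM final).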
Sfp PPTase inh – Sfp phosphopantetheinyl transferase inhibition; Q9F4F7; Biochemical Sfp PPTase activity, qHTS; Potency, µM, for inactives: largest response in the series, negative = inhibition, hits mostly inhibitors; hit rate 3.5% among 310,000; AID 1490;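 further: the enzyme is Sfp with the accession as filed and its product quenches rhodamine fluorescence; 0% = enzyme reaction without inhibitor and -100% = no enzyme wells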
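After 15 min at room temperature with compound, 15 nM Sfp received 5 uM rhodamine-CoA plus 12.5 uM BHQ-2-ybbR (50 mM Hepes pH 7.6, 10 mM MgCl2). Rate came from the fluorescence difference over 30 min, ex 525/em 598 nm.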
* marks the source's active call; other numbers are inactive results; ? = inconclusive; . = not tested or not shown; [ ] = dose if it differs, or a comment. An excerpt weighted towards active compounds, which were near 8.1% of everything screened. Unless noted, the call rests on the fitted dose curve; in most records, active means well fitted curve in the direction sought with a large enough effect; inconclusive means small, poorly fitted or top-dose-only effect, or another doubt; inactive means no such curve, though single readings can be large; an effect the other way counts as inactive or inconclusive. Potency means the concentration at half of the fitted maximal effect.

SMILES	VP16 counter	Epigenetic reg	PINK1 expr mod	RORg inh	ClpP mod	Sfp PPTase inh
O=c1c2ccccc2nnn1CSc1nc2ccccc2c(=O)n1CCCO	-12%	1%	2%	10µM*	2%	2%
Cc1ccc(C(=O)Nc2cnc3ccccc3c2)cc1	2.8µM*	1%	9%	3.2µM*	77%	5%
O=C1c2ccccc2C(=O)N1c1nc(-c2cccs2)cs1	-7%	-2%	2%	18%	-3%	25µM*
CC(C)CCn1c(=O)c2ccccc2n2c(=S)[nH]nc12	13µM*	.	-1%	4µM*	.	56µM*
COc1ccc(CCN2CC(C(=O)N(C)Cc3ccc(C)o3)CCC2=O)cc1 (centres undefined)	-1%	.	0%	30%	-2%	22µM*
CC(C)N(CC#CCC(O)(c1ccccc1)c1ccccc1)CCO	-4%	-3%	-1%	-24%	.	45µM*
Cc1ccc(NC(=O)C(=O)NCC(c2cccnc2)N2CCN(c3ccccc3F)CC2)cc1Cl (centres undefined)	.	0%	0%	.	4%	.
CCOc1ccc(N=C2NN=C(c3cc(C)n(CC4CCCO4)c3C)CS2)cc1 (centres undefined)	-10%	1%	3%	29%	0%	56µM*
Cc1cc2nnc(SCC(=O)Nc3cc(S(=O)(=O)N4CCOCC4)ccc3Cl)n2c2ccccc12	1%	1%	1%	44%	32µM*	-8%
COCc1cc(C)nc2sc(C(=O)N3CCCCC3)c(N)c12	2%	-3%	5%[38.3 µM]	-19%	2%	79µM*
Cc1cc(Br)ccc1OCCCCN1CCCCC1	-6%	2%	1%	-9%	.	45µM*
Cc1ccc(C(=O)Nc2cccc(-c3nc(CNC(=O)[C@@H]4C[C@@H](C)NC(=S)N4)c(C)o3)c2)s1	.	.	1%	.	.	.
O=S(=O)(Nc1ccc(NS(=O)(=O)c2ccccc2)c(Cl)c1)c1ccccc1	.	.	-3%	.	.	.
COc1ccc(NC(=O)c2c(NC(=O)COc3ccccc3)sc3c2CCCCC3)cc1	.	-1%	4%	.	-3%	.
N#C/C(=C/c1ccc(Br)o1)C(N)=S	-1%	8%	.	-16%	.	35µM*
Cc1cc(N2CCN(C)CC2)nc(-c2ccccc2O)n1	-6%	0%	-1%	-17%	4%	-5%
O=C(/C=C/c1ccc(Cl)cc1Cl)c1ccc[nH]1	6%[10 µM]	1%	0%	32%	2%	7%
N#Cc1cc2c(=O)n3ccccc3nc2n(Cc2ccco2)c1=NC(=O)c1ccco1	-12%	?	4%	3%	-4%	40µM*
OC1CCN(Cc2ccc3c(c2)CN(Cc2ccc(Oc4ncccn4)cc2)CCO3)CC1	.	.	2%	.	.	.
COc1ccc(-c2cc(C(=O)Oc3ccc(C)c(C)c3)c3ccccc3n2)cc1	.	-2%	0%	.	4%	.
CCNC(=S)NNc1nc(N2CCCCC2)nc(N2CCOCC2)n1	?	-5%	-1%	14µM*	.	11µM*
FC(F)(F)c1cccc(-c2nc3nc(Cl)c(Cl)nc3[nH]2)c1	5.6µM*	1%	2.8µM*	10µM*	4%	-12%
CN(C)c1ccc(NC(=O)CSc2nnc(-c3ccco3)c(-c3ccco3)n2)cc1	-3%	.	6%	1%	.	?
O=C(N/N=C/c1cc2c(cc1Cl)OCO2)c1ccc2c(c1)OCCO2	7%	-2%	10%	-3%	.	12%
O=c1c2sccc2n(Cc2cc(=O)n3ccccc3n2)c(=O)n1-c1cc(F)ccc1F	.	-1%	0%	.	5%	.
SMILES	VP16 counter	Epigenetic reg	PINK1 expr mod	RORg inh	ClpP mod	Sfp PPTase inh
S=C1NCN(CCc2ccccc2)CN1	-2%	3%	0%	-19%	.	9%
O=C(Cc1ccccc1)Nc1ccccc1N1CCOCC1	1%	1%	-1%	-1%	1%	4%
CCN(CC)S(=O)(=O)c1cccc(-c2n[nH]c(=S)n2C)c1	-4%[10 µM]	0%	0%	?	.	-5%
O=c1[nH]c(-c2cccnc2)nc2ccccc12	-8%	1%	-1%	0%	-1%	10%
COc1cccc(CNC(=O)Cn2nc3c(cc2=O)CCCC3)c1OC	.	2%	0%	.	-2%	.
CCNC(=S)NNC(=O)CSc1nc2ccccc2[nH]1	13µM*	-3%	0%	4µM*	.	13%
Cc1nnc(SCc2cc(=O)n3c(C)cccc3n2)s1	.	-2%	-9%	.	-3%	.
CN(C)CCCNCC(=O)Nc1ccccc1N1CCOCC1	0%	0%	2%	-16%	-3%	79µM*
COc1cc(C(=O)O/N=C2\C=CC(=O)C(C)=C2)cc(OC)c1OC	5.6µM*	-1%	-1%	5µM*	9%	-4%
C/C(=N\NC(=O)c1ccco1)c1ccc(C(=O)O)s1	23%	.	-1%	31%	-2%	24%
COc1cccc(-c2cc3c(c(OC)c2)OCCN(Cc2cccn2-c2ccccn2)C3)c1	.	.	-1%	.	.	.
C[C@@H](O)C#C[Si](C)(C)c1ccccc1	2%	1%	.	-13%	.	8%
COc1ccc(C)cc1NC(=O)CSc1nnc(CC(=O)Nc2cccc(C(F)(F)F)c2)n1C	-1%	0%	-5%[38.3 µM]	24%	2%	13%
CN(C)c1ccc(-c2nc(-c3ccccn3)no2)cc1[N+](=O)[O-]	.	-3%	1%	.	2%	.
Cc1ccc(NCc2n[nH]c(=S)n2-c2ccccc2)cc1	-5%	-3%	0%	8.9µM*	.	?
CCc1ccccc1NC(=S)NC1CC2CCCC(C1)N2Cc1cccs1 (centres undefined)	?	-7%	.	11µM*	-4%	1%
CN(C)c1ccc(/C=C/c2nc3ccccc3s2)cc1	4µM*	?	45µM*	0.32µM*	-1%	-6%
COc1ccc(CNCCC(c2ccc(F)cc2)c2ccc(OC)cc2)cc1 (centres undefined)	-30%	18%	-3%	-43%	28µM*	-8%
Cc1cccc(Cc2c(C)nc3nc(SCc4cccc(F)c4)nn3c2C)c1	.	1%	-1%	.	?	.
CN1CCN(c2nc(-c3cc4ccccc4o3)cs2)CC1	-15%	1%	2%	-11%	0%	-8%
COc1ccc(-c2onc(C)c2C)cc1S(=O)(=O)NCc1ccco1	.	13%	10%	.	0%	.
c1ccc(-c2noc(-c3ccncc3)n2)nc1	?	2%	.	?	0%	19%
CCOC(=O)N1CCC(NC(=O)c2cnn3c2NC(c2ccco2)CC3C(F)(F)F)CC1 (centres undefined)	1%	-1%	-5%	17%	-2%	56µM*
Cc1cccc(N=Nc2c(C)[nH]n(C(N)=S)c2=O)c1C	1.6µM*	-5%	.	0.4µM*	.	-5%
CC(NC(=S)Nc1ccccc1OC(F)F)C(C)(C)C (centres undefined)	?	0%	5%	?	-1%	15%
